The values below come from PubChem BioAssay (NCATS).

Inconclusive results are not listed. The source made the active and inactive calls. Unless noted, the call rests on the fitted dose curve; in most records, active means well fitted curve in the direction sought with a large enough effect; inconclusive means small, poorly fitted or top-dose-only effect, or another doubt; inactive means no such curve, though single readings can be large; an effect the other way counts as inactive or inconclusive.

The nature of assay [1]: High-throughput drug toxicity screening in the BPDCN cell line Gen2.2 (AID 1224824; call rule not given here;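 further: cells exposed to compounds for 48 h before reading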). To be noted: Gen2.2 BPDCN cells; at 45.8 µM (top of the series) unless noted. In short, it runs like this: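 CellTiter-Glo luminescence after 48 h compound exposure of Gen2.2 cells; percent activity set with DMSO as 100% and bortezomib (9.2 uM final) as 0%. Cells seeded at 500 per well, RPMI + 10% FBS, 37 °C.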

Assay [2] in a line: High-throughput drug toxicity screening in the BPDCN cell line Cal-1 (AID 1224825; call rule not given here). The note with it: Cal-1 BPDCN cell viability, qHTS; at 45.8 µM (top of the series) unless noted. In short, it runs like this:
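CellTiter-Glo luminescence after 48 h compound exposure; percent activity scaled with DMSO as 100% and bortezomib (9.2 uM final) as 0%. Cal-1 cells seeded at 500/well in RPMI, 10% FBS, no phenol red.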
(In general: qHTS replaces the single test concentration by a dilution series.)

Assay [3] is described as follows: qHTS assay for measurement of the activity of small molecule inhibitors on Zika virus induced Caspase-3 activity in human iPSC derived neural progenitor cells (hNPCs) (AID 1224857). Further: % of control where 0% means no effect; nearly all actives have a fitted effect of over 65% in size. In short, it runs like this: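 Percent inhibition of virus-induced caspase-3/7 luminescence (Caspase-Glo), scaled between uninfected cells and Zika-infected cells. hNPCs received compound 1 hr before ZIKV at 2 FFU/cell, with 6 hours infection at 37 C.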

Assay [4] is described as follows: qHTS assay for measurement of the activity of small molecule inhibitors on Zika virus induced Caspase-3 activity in human astrocytoma cells (AID 1224859).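 Further: plate controls were ZIKV-infected untreated cells for no effect and uninfected cells for full effect.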 A digest of the protocol:
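Luminescent caspase-3/7 read-out (30 min reagent, room temperature) in human SNB-19 cells infected 6 h with ZIKV (2 FFU/cell) after 1 h compound pre-incubation; Data were normalised to uninfected and infected wells.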

A short description of assay [5]: qHTS Screen of the MIPE 4.0 Collection Against Ewings Sarcoma (TC71) (AID 1259253). Further: nearly all actives have a fitted effect of over 40% in size. Further: potency means the concentration at half of the fitted maximal effect. A digest of the protocol: (§1)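 Log-phase cells in RPMI with 5% FBS attached for 4 h, then received compounds as a titration for 48 h at 37C, 5% CO2. Viability was read by CellTiter-Glo luminescence and normalized to DMSO and no-cell wells.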
A short description of assay [6]: qHTS Screen of the MIPE 4.0 Collection Against Ewings Sarcoma (EW8) (AID 1259255). Further: nearly all actives have a fitted effect of over 35% in size. Further: potency means the concentration at half of the fitted maximal effect.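 On viability: 100% = DMSO-treated cells and 0% = medium-only wells without cells.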 In short, it runs like this:
as §1

A short description of assay [7]: qHTS Screen of the MIPE 4.0 Collection Against Ewings Sarcoma (TC32) (AID 1259256). Further: nearly all actives have a fitted effect of over 45% in size. Further: potency means the concentration at half of the fitted maximal effect. In short, it runs like this: as §1
Assay [8] is described as follows: qHTS assay to identify small molecule inhibitors of chordoma cells - UCH-1 (AID 1259355). Further: on the % scale 0 is the no-effect control and ±100 the full control effect; nearly all actives have a fitted effect of over 55% in size. In short, it runs like this: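 Screening used approved and investigational drugs in 15-point titration against 800 seeded cells per well. A fixed combination of auranofin with camptothecin, doxorubicin, rubitecan and topotecan followed compound addition, and growth was scored by CellTiter-Glo after 48hr.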

A short description of assay [9]: qHTS assay to identify small molecule inhibitors of chordoma cells - UCH-2 (AID 1259356). Further: on the % scale 0 is the no-effect control and ±100 the full control effect.
Assay [10] in a line: P-glycoprotein substrates identified in KB-8-5-11 adenocarcinoma cell line, qHTS therapeutic library screen (AID 1346987). Further: nearly all actives have a fitted effect of over 65% in size. Further: potency means the concentration at half of the fitted maximal effect. In short, it runs like this:
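Luminescence from CellTiter-Glo, read 5 min after addition, quantified survival of KB-8-5-11 (P-gp-overexpressing) cells exposed to compounds for 72 h. AC50 was derived from concentration-response curves.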

A short description of assay [11]: P-glycoprotein substrates identified in KB-3-1 adenocarcinoma cell line, qHTS therapeutic library screen (AID 1346986). Further: nearly all actives have a fitted effect of over 60% in size. The note with it: KB-3-1 parental cells viability, CellTiter-Glo, 72 h; at 44.5 µM (top of the series). A digest of the protocol: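 In 1536-well format, 500 cells/well received pinned compound titrations and were incubated 72 h, 5% CO2. Viability was read by CellTiter-Glo; cytotoxic if AC50 < 10 uM and efficacy >50%.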

Assay [12] addresses Atrial natriuretic peptide receptor 1 (Homo sapiens) (UniProt P16066). Nature of the assay: Natriuretic polypeptide receptor (hNpr1) antagonism - Pilot screen (AID 1347049; calls by dose curve;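 further: agonist-evoked cGMP luminescence read 20 min after hNppA addition; on the % scale 0 is the no-effect control and ±100 the full control effect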). A digest of the protocol: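 cGMP-sensor HEK293/hNpr1 cells, 1500/well, plated overnight at 37C. 2% GloSensor reagent, 2 h RT. Compound (23 nL pin transfer) 30 min RT, baseline luminescence pre-read. 0.1 nM hNppA, 20 min RT, post-read.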

The target in assay [13] is Atrial natriuretic peptide receptor 2 (Homo sapiens) (UniProt P20594). In words: Natriuretic polypeptide receptor (hNpr2) antagonism - Pilot subtype selectivity assay (AID 1347050; calls by dose curve; further: on the % scale 0 is the no-effect control and ±100 the full control effect). In short, it runs like this: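 Luminescence from a genetically encoded cGMP luciferase biosensor in hNpr2-expressing HEK293 cells is read before and 20 min after adding 1 nM hNppC. Test compounds, in interplate 1:5 titrations, are added 30-50 min ahead of the agonist.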

Assay [14] in a line: qHTS Screen of the MIPE 4.0 Collection Against Ewings Sarcoma (RDES) (AID 1259252). Further: potency means the concentration at half of the fitted maximal effect; nearly all actives have a fitted effect of over 35% in size. A digest of the protocol: as §1

Sequence of Atrial natriuretic peptide receptor 1 (Homo sapiens) (P16066 whole entry, looked up): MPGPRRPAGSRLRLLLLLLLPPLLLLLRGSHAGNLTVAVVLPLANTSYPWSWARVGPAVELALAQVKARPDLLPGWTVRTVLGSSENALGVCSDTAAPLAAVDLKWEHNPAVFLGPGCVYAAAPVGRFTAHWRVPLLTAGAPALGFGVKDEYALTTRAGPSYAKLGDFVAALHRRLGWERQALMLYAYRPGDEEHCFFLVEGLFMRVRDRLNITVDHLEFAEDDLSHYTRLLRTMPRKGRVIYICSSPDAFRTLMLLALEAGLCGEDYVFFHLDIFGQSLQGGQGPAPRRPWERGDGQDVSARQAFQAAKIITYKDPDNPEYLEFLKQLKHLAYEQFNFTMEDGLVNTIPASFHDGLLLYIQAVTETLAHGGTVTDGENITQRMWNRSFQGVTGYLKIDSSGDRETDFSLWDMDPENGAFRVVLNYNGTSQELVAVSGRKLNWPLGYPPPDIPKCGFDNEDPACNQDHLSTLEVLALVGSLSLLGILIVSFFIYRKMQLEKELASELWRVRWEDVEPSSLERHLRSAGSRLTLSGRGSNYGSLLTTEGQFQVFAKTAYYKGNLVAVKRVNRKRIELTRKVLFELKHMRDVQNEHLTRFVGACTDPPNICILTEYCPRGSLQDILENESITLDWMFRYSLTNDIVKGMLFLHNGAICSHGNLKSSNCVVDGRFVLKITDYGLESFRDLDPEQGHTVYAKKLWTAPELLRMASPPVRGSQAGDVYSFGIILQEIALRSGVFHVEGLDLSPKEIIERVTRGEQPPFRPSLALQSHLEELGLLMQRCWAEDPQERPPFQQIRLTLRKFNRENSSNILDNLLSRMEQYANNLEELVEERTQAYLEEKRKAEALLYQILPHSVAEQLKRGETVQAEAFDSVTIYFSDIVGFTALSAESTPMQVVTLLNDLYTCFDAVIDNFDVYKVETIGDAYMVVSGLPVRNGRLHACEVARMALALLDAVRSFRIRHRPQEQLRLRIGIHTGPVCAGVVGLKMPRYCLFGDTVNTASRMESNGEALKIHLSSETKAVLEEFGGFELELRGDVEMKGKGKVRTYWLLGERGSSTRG
Sequence of Atrial natriuretic peptide receptor 2 (Homo sapiens) (P20594 whole entry, looked up): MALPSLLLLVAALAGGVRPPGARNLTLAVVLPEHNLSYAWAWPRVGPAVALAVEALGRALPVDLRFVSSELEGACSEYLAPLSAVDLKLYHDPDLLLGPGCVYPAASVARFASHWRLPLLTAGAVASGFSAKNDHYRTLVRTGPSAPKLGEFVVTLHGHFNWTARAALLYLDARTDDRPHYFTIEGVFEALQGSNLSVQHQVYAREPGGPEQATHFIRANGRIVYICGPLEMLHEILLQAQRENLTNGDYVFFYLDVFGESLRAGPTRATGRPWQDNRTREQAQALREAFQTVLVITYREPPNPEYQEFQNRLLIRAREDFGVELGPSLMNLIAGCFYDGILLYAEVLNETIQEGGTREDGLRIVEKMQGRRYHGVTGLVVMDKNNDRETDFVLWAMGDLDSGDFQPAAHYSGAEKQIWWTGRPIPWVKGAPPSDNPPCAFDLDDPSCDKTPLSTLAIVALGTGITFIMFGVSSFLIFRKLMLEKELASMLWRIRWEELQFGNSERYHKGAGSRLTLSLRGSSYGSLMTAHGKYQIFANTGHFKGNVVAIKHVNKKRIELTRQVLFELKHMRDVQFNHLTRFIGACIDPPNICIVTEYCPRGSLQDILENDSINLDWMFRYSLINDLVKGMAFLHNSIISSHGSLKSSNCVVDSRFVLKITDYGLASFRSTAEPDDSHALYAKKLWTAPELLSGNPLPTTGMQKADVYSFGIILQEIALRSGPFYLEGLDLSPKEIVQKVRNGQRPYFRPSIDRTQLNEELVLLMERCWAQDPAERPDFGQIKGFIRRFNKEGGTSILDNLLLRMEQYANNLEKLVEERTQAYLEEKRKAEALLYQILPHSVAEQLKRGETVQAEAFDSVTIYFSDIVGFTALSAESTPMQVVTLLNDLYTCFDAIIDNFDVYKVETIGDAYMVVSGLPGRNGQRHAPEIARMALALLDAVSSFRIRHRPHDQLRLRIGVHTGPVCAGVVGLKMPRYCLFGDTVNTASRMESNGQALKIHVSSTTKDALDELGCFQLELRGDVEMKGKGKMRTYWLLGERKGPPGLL

Consider `O=c1cc(O)c(Cl)c[nH]1`, for which the cell viability, % of control (lower = more cytotoxic) in assay [1] is 246%. For the same compound, the viability (% of control) in assay [2] was 39.2%. Further, the Potency result in assay [3], in assay [4], in assay [5], in assay [6], in [7] and in assay [8] was “inactive” in each case. The Potency entry in [9] and in assay [10] was “inactive” in each case.

In the case of `COc1cnc(NS(=O)(=O)c2ccc(N)cc2)nc1`, the cell viability, % of control (lower = more cytotoxic) in assay [1] was 32.7%. The viability (% of control) in [2] is 21.6%. Moreover, the Potency entry in assay [3], in [4], in [5], in assay [6], in [7] and in [8] was “inactive” each time. Besides, the Potency result in assay [9] and in assay [10] was “inactive” throughout. Moreover, the result in assay [11] was inactive.

On to `CC(N)C12CC3CC(CC(C3)C1)C2` (configuration not stated), for which the cell viability, % of control (lower = more cytotoxic) in [1] turned out to be 175%. In [2], the viability (% of control) worked out at 105%. The Potency result in assay [3], in [4], in assay [6], in [7], in [8] and in [9] was “inactive” throughout. Moreover, in [10], the Potency entry is “inactive”.

Turning to `Cc1cccc(N(C)C(=S)Oc2ccc3ccccc3c2)c1`, in [1], the cell viability, % of control (lower = more cytotoxic) was 227%. Further, the viability (% of control) in [2] turned out to be 79.3%. The Potency result in assay [3], in [4], in [5], in assay [6], in [7] and in assay [8] was “inactive” in each case. Besides, the Potency entry in assay [9] and in assay [10] was “inactive” throughout. Also, the outcome in assay [11] was inactive.

Consider `Nc1nc(N)c2nc(CNc3ccc(C(=O)NC(CCC(=O)O)C(=O)O)cc3)cnc2n1` (configuration not stated), for which the cell viability, % of control (lower = more cytotoxic) in [1] was 23.1%. Further, in [2], the viability (% of control) turned out to be 9.27%. The Potency result in [3], in assay [4], in [8], in assay [12] and in assay [13] was “inactive” throughout. In addition, the Potency in assay [5] was 0.0132 µM (active); in assay [7], 0.0332 µM (active); in [10] it was 0.0372 µM (active).

Take `OCc1ccc(-c2nn(Cc3ccccc3)c3ccccc23)o1`: the cell viability, % of control (lower = more cytotoxic) in assay [1] is 199%. In addition, the viability (% of control) in assay [2] was 104%. Further, the Potency result in [3], in assay [4] and in assay [12] was “inactive” throughout. For the same compound, the Potency in assay [14] was 2.64 µM (active); in assay [6], 1.18 µM (active). Moreover, in assay [11], the result was inactive.

Consider `COc1nc(N)nc2c1ncn2[C@@H]1O[C@H](CO)[C@@H](O)[C@@H]1O`, for which the cell viability, % of control (lower = more cytotoxic) in assay [1] turned out to be 82.2%. Also, in assay [2], the viability (% of control) turned out to be 78%. Further, the Potency result in [3], in [4], in assay [6], in [7], in assay [8] and in assay [9] was “inactive” each time. Moreover, the Potency result in [10] was “inactive”. Further, in assay [11], the outcome was inactive.

Take `O=c1oc2c(O)c(O)cc3c(=O)oc4c(O)c(O)cc1c4c23`: in assay [1], the cell viability, % of control (lower = more cytotoxic) was determined as 225%. Also, the viability (% of control) in assay [2] stood at 131%. The Potency result in assay [3], in assay [4], in assay [5], in [6], in [7] and in assay [8] was “inactive” in each case. Besides, the Potency result in assay [9] and in [10] was “inactive” each time.

Regarding `N=C(N)c1ccc(OCCCCCOc2ccc(C(=N)N)cc2)cc1`, the cell viability, % of control (lower = more cytotoxic) in [1] was 272%. The viability (% of control) in [2] came to 39.6%. For the same compound, the Potency entry in assay [3], in assay [4], in assay [8], in [9] and in [10] was “inactive” each time. Besides, the Potency in assay [5] was 8.33 µM (active); in assay [6], 14.8 µM (active).

With `Cc1ccnc2c1NC(=O)c1cccnc1N2C1CC1`, the cell viability, % of control (lower = more cytotoxic) in assay [1] turned out to be 1.63%. In addition, the viability (% of control) in assay [2] amounted to 7.09%. The Potency result in assay [3], in assay [4], in assay [6], in assay [7], in assay [8] and in [10] was “inactive” in each case. In addition, the result in assay [11] was inactive.
